# Test results from the supplement of paper PMC4466140.
# Target: AgAbp1
# Experiment: SPOT peptide array binding signal intensity (averaged, normalized) (arbitrary units (background-subtracted, floor 0; scale differs between SH3 domains)); higher = stronger binding of the SH3 domain to the peptide
# Method in brief: (§1)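 The binding signal is the normalized, background-subtracted spot intensity averaged over replicates; its arbitrary units differ between domains. It was obtained by incubating 10 μg/ml GST-fused SH3 domains from four yeast species overnight at 4°C in TBS-based blocking buffer on cellulose membranes with synthetic 15-mer peptides, cysteines replaced by serines, then detecting with anti-GST antibody, HRP anti-mouse secondary and luminol.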
row,Binder,SPOT peptide array binding signal intensity
1,GDHPKGPPPPPPPDE,≤ 0
2,QLMKNLPKIPLLNDI,≤ 0

# Target: AgBbc1
# Experiment: as above
# Method in brief: as §1
row,Binder,SPOT peptide array binding signal intensity
1,GDHPKGPPPPPPPDE,1
2,QLMKNLPKIPLLNDI,5.5

# Target: AgBem1-D1
# Experiment: as above
# Method in brief: as §1
row,Binder,SPOT peptide array binding signal intensity
1,GDHPKGPPPPPPPDE,≤ 0
2,QLMKNLPKIPLLNDI,301

# Target: AgBzz1-D1
# Experiment: as above
# Method in brief: as §1
row,Binder,SPOT peptide array binding signal intensity
1,GDHPKGPPPPPPPDE,870
2,QLMKNLPKIPLLNDI,20

# Target: AgBzz1-D2
# Experiment: as above
# Method in brief: as §1
row,Binder,SPOT peptide array binding signal intensity
1,GDHPKGPPPPPPPDE,85
2,QLMKNLPKIPLLNDI,36.5

# Target: AgCyk3
# Experiment: as above
# Method in brief: as §1
row,Binder,SPOT peptide array binding signal intensity
1,GDHPKGPPPPPPPDE,≤ 0
2,QLMKNLPKIPLLNDI,≤ 0

# Target: AgFus1
# Experiment: as above
# Method in brief: as §1
row,Binder,SPOT peptide array binding signal intensity
1,GDHPKGPPPPPPPDE,3.5
2,QLMKNLPKIPLLNDI,336

# Target: AgHof1
# Experiment: as above
# Method in brief: as §1
row,Binder,SPOT peptide array binding signal intensity
1,GDHPKGPPPPPPPDE,≤ 0
2,QLMKNLPKIPLLNDI,113

# Target: AgHse1
# Experiment: as above
# Method in brief: as §1
row,Binder,SPOT peptide array binding signal intensity
1,GDHPKGPPPPPPPDE,≤ 0
2,QLMKNLPKIPLLNDI,229

# Target: AgLsb1
# Experiment: as above
# Method in brief: as §1
row,Binder,SPOT peptide array binding signal intensity
1,GDHPKGPPPPPPPDE,≤ 0
2,QLMKNLPKIPLLNDI,1.75

# Target: AgLsb4
# Experiment: as above
# Method in brief: as §1
row,Binder,SPOT peptide array binding signal intensity
1,GDHPKGPPPPPPPDE,11.5
2,QLMKNLPKIPLLNDI,16.5

# Target: AgMyo5
# Experiment: as above
# Method in brief: as §1
row,Binder,SPOT peptide array binding signal intensity
1,GDHPKGPPPPPPPDE,1360
2,QLMKNLPKIPLLNDI,2.75

# Target: AgNbp2
# Experiment: as above
# Method in brief: as §1
row,Binder,SPOT peptide array binding signal intensity
1,GDHPKGPPPPPPPDE,9
2,QLMKNLPKIPLLNDI,120

# Target: AgRvs167
# Experiment: as above
# Method in brief: as §1
row,Binder,SPOT peptide array binding signal intensity
1,GDHPKGPPPPPPPDE,0.167
2,QLMKNLPKIPLLNDI,1.67

# Target: AgSho1
# Experiment: as above
# Method in brief: as §1
row,Binder,SPOT peptide array binding signal intensity
1,GDHPKGPPPPPPPDE,11
2,QLMKNLPKIPLLNDI,3070

# Target: AgSla1-D1-D2
# Experiment: as above
# Method in brief: as §1
row,Binder,SPOT peptide array binding signal intensity
1,GDHPKGPPPPPPPDE,6
2,QLMKNLPKIPLLNDI,≤ 0

# Target: AgSla1-D3
# Experiment: as above
# Method in brief: as §1
row,Binder,SPOT peptide array binding signal intensity
1,GDHPKGPPPPPPPDE,358
2,QLMKNLPKIPLLNDI,2.75

# Target: CaAbp1-D1
# Experiment: as above
# Method in brief: as §1
row,Binder,SPOT peptide array binding signal intensity
1,GDHPKGPPPPPPPDE,≤ 0
2,QLMKNLPKIPLLNDI,9.5

# Target: CaAbp1-D2
# Experiment: as above
# Method in brief: as §1
row,Binder,SPOT peptide array binding signal intensity
1,GDHPKGPPPPPPPDE,≤ 0
2,QLMKNLPKIPLLNDI,46

# Target: CaBbc1
# Experiment: as above
# Method in brief: as §1
row,Binder,SPOT peptide array binding signal intensity
1,GDHPKGPPPPPPPDE,≤ 0
2,QLMKNLPKIPLLNDI,14.5

# Target: CaBem1-D1
# Experiment: as above
# Method in brief: as §1
row,Binder,SPOT peptide array binding signal intensity
1,GDHPKGPPPPPPPDE,≤ 0
2,QLMKNLPKIPLLNDI,187

# Target: CaBzz1-D1
# Experiment: as above
# Method in brief: as §1
row,Binder,SPOT peptide array binding signal intensity
1,GDHPKGPPPPPPPDE,3200
2,QLMKNLPKIPLLNDI,222

# Target: CaBzz1-D2
# Experiment: as above
# Method in brief: as §1
row,Binder,SPOT peptide array binding signal intensity
1,GDHPKGPPPPPPPDE,2040
2,QLMKNLPKIPLLNDI,121

# Target: CaCyk3
# Experiment: as above
# Method in brief: as §1
row,Binder,SPOT peptide array binding signal intensity
1,GDHPKGPPPPPPPDE,≤ 0
2,QLMKNLPKIPLLNDI,4

# Target: CaFus1
# Experiment: as above
# Method in brief: as §1
row,Binder,SPOT peptide array binding signal intensity
1,GDHPKGPPPPPPPDE,≤ 0
2,QLMKNLPKIPLLNDI,670

# Target: CaHof1
# Experiment: as above
# Method in brief: as §1
row,Binder,SPOT peptide array binding signal intensity
1,GDHPKGPPPPPPPDE,0.25
2,QLMKNLPKIPLLNDI,2.75

# Target: CaHse1
# Experiment: as above
# Method in brief: as §1
row,Binder,SPOT peptide array binding signal intensity
1,GDHPKGPPPPPPPDE,6.5
2,QLMKNLPKIPLLNDI,168

# Target: CaLsb1
# Experiment: as above
# Method in brief: as §1
row,Binder,SPOT peptide array binding signal intensity
1,GDHPKGPPPPPPPDE,≤ 0
2,QLMKNLPKIPLLNDI,2.5

# Target: CaLsb4
# Experiment: as above
# Method in brief: as §1
row,Binder,SPOT peptide array binding signal intensity
1,GDHPKGPPPPPPPDE,5.5
2,QLMKNLPKIPLLNDI,590

# Target: CaMyo5
# Experiment: as above
# Method in brief: as §1
row,Binder,SPOT peptide array binding signal intensity
1,GDHPKGPPPPPPPDE,41
2,QLMKNLPKIPLLNDI,83.8

# Target: CaNbp2
# Experiment: as above
# Method in brief: as §1
row,Binder,SPOT peptide array binding signal intensity
1,GDHPKGPPPPPPPDE,≤ 0

# Target: CaRvs167
# Experiment: as above
# Method in brief: as §1
row,Binder,SPOT peptide array binding signal intensity
1,GDHPKGPPPPPPPDE,≤ 0

# Target: CaRvs167-3
# Experiment: as above
# Method in brief: as §1
row,Binder,SPOT peptide array binding signal intensity
1,GDHPKGPPPPPPPDE,1.25

# Target: CaSho1
# Experiment: as above
# Method in brief: as §1
row,Binder,SPOT peptide array binding signal intensity
1,GDHPKGPPPPPPPDE,≤ 0

# Target: CaSla1-D1-D2
# Experiment: as above
# Method in brief: as §1
row,Binder,SPOT peptide array binding signal intensity
1,GDHPKGPPPPPPPDE,≤ 0

# Target: CaSla1-D3
# Experiment: as above
# Method in brief: as §1
row,Binder,SPOT peptide array binding signal intensity
1,GDHPKGPPPPPPPDE,1.75

# Target: ScAbp1
# Experiment: as above
# Method in brief: as §1
row,Binder,SPOT peptide array binding signal intensity
1,GDHPKGPPPPPPPDE,≤ 0

# Target: ScBbc1
# Experiment: as above
# Method in brief: as §1
row,Binder,SPOT peptide array binding signal intensity
1,GDHPKGPPPPPPPDE,2.5

# Target: ScBem1-D1
# Experiment: as above
# Method in brief: as §1
row,Binder,SPOT peptide array binding signal intensity
1,GDHPKGPPPPPPPDE,≤ 0

# Target: ScBzz1-D1
# Experiment: as above
# Method in brief: as §1
row,Binder,SPOT peptide array binding signal intensity
1,GDHPKGPPPPPPPDE,4000

# Target: ScBzz1-D2
# Experiment: as above
# Method in brief: as §1
row,Binder,SPOT peptide array binding signal intensity
1,GDHPKGPPPPPPPDE,31.5

# Target: ScCyk3
# Experiment: as above
# Method in brief: as §1
row,Binder,SPOT peptide array binding signal intensity
1,GDHPKGPPPPPPPDE,≤ 0

# Target: ScFus1
# Experiment: as above
# Method in brief: as §1
row,Binder,SPOT peptide array binding signal intensity
1,GDHPKGPPPPPPPDE,2.5

# Target: ScHof1
# Experiment: as above
# Method in brief: as §1
row,Binder,SPOT peptide array binding signal intensity
1,GDHPKGPPPPPPPDE,≤ 0

# Target: ScHse1
# Experiment: as above
# Method in brief: as §1
row,Binder,SPOT peptide array binding signal intensity
1,GDHPKGPPPPPPPDE,7.5

# Target: ScLsb1
# Experiment: as above
# Method in brief: as §1
row,Binder,SPOT peptide array binding signal intensity
1,GDHPKGPPPPPPPDE,≤ 0

# Target: ScLsb2
# Experiment: as above
# Method in brief: as §1
row,Binder,SPOT peptide array binding signal intensity
1,GDHPKGPPPPPPPDE,≤ 0

# Target: ScLsb3
# Experiment: as above
# Method in brief: as §1
row,Binder,SPOT peptide array binding signal intensity
1,GDHPKGPPPPPPPDE,≤ 0

# Target: ScLsb4
# Experiment: as above
# Method in brief: as §1
row,Binder,SPOT peptide array binding signal intensity
1,GDHPKGPPPPPPPDE,≤ 0

# Target: ScMyo3
# Experiment: as above
# Method in brief: as §1
row,Binder,SPOT peptide array binding signal intensity
1,GDHPKGPPPPPPPDE,1390

# Target: ScMyo5
# Experiment: as above
# Method in brief: as §1
row,Binder,SPOT peptide array binding signal intensity
1,GDHPKGPPPPPPPDE,1300

# Target: ScNbp2
# Experiment: as above
# Method in brief: as §1
row,Binder,SPOT peptide array binding signal intensity
1,GDHPKGPPPPPPPDE,≤ 0

# Target: ScPex13
# Experiment: as above
# Method in brief: as §1
row,Binder,SPOT peptide array binding signal intensity
1,GDHPKGPPPPPPPDE,≤ 0

# Target: ScRvs167
# Experiment: as above
# Method in brief: as §1
row,Binder,SPOT peptide array binding signal intensity
1,GDHPKGPPPPPPPDE,0.333

# Target: ScSho1
# Experiment: as above
# Method in brief: as §1
row,Binder,SPOT peptide array binding signal intensity
1,GDHPKGPPPPPPPDE,≤ 0

# Target: ScSla1-D1-D2
# Experiment: as above
# Method in brief: as §1
row,Binder,SPOT peptide array binding signal intensity
1,GDHPKGPPPPPPPDE,≤ 0

# Target: ScSla1-D3
# Experiment: as above
# Method in brief: as §1
row,Binder,SPOT peptide array binding signal intensity
1,GDHPKGPPPPPPPDE,≤ 0

# Target: SpAbp1-D1
# Experiment: as above
# Method in brief: as §1
row,Binder,SPOT peptide array binding signal intensity
1,GDHPKGPPPPPPPDE,≤ 0

# Target: SpBbc1
# Experiment: as above
# Method in brief: as §1
row,Binder,SPOT peptide array binding signal intensity
1,GDHPKGPPPPPPPDE,1.25

# Target: SpBzz1-D1
# Experiment: as above
# Method in brief: as §1
row,Binder,SPOT peptide array binding signal intensity
1,GDHPKGPPPPPPPDE,42

# Target: SpBzz1-D2
# Experiment: as above
# Method in brief: as §1
row,Binder,SPOT peptide array binding signal intensity
1,GDHPKGPPPPPPPDE,1.5

# Target: SpCyk3
# Experiment: as above
# Method in brief: as §1
row,Binder,SPOT peptide array binding signal intensity
1,GDHPKGPPPPPPPDE,≤ 0

# Target: SpHof1
# Experiment: as above
# Method in brief: as §1
row,Binder,SPOT peptide array binding signal intensity
1,GDHPKGPPPPPPPDE,≤ 0

# Target: SpHof1-2
# Experiment: as above
# Method in brief: as §1
row,Binder,SPOT peptide array binding signal intensity
1,GDHPKGPPPPPPPDE,1.5

# Target: SpHof1-3
# Experiment: as above
# Method in brief: as §1
row,Binder,SPOT peptide array binding signal intensity
1,GDHPKGPPPPPPPDE,≤ 0

# Target: SpHse1
# Experiment: as above
# Method in brief: as §1
row,Binder,SPOT peptide array binding signal intensity
1,GDHPKGPPPPPPPDE,85.2

# Target: SpLsb1
# Experiment: as above
# Method in brief: as §1
row,Binder,SPOT peptide array binding signal intensity
1,GDHPKGPPPPPPPDE,0.5

# Target: SpLsb4
# Experiment: as above
# Method in brief: as §1
row,Binder,SPOT peptide array binding signal intensity
1,GDHPKGPPPPPPPDE,≤ 0

# Target: SpMyo1
# Experiment: as above
# Method in brief: as §1
row,Binder,SPOT peptide array binding signal intensity
1,GDHPKGPPPPPPPDE,1500

# Target: SpNbp2
# Experiment: as above
# Method in brief: as §1
row,Binder,SPOT peptide array binding signal intensity
1,GDHPKGPPPPPPPDE,≤ 0

# Target: SpPex13
# Experiment: as above
# Method in brief: as §1
row,Binder,SPOT peptide array binding signal intensity
1,GDHPKGPPPPPPPDE,2

# Target: SpRvs167
# Experiment: as above
# Method in brief: as §1
row,Binder,SPOT peptide array binding signal intensity
1,GDHPKGPPPPPPPDE,9

# Target: SpSla1-D1-D2
# Experiment: as above
# Method in brief: as §1
row,Binder,SPOT peptide array binding signal intensity
1,GDHPKGPPPPPPPDE,9

# Target: SpSla1-D3
# Experiment: as above
# Method in brief: as §1
row,Binder,SPOT peptide array binding signal intensity
1,GDHPKGPPPPPPPDE,≤ 0
